# An excerpt weighted towards active compounds, which were near 6.8% of everything screened.
# Pf Dd2 growth = P. falciparum Dd2 growth inhibitors, primary screen, SYBR Green fluorescence, single dose replicates | 72 h; stronger effect = lower value | activity change, % at 10 µM | 2.3% of 94,000 active | AID 1159554, 2015; in the data active = activity change below about -80%; inconclusive = no clear call, values can overlap the other calls
# T cruzi growth-1 = T. cruzi intracellular proliferation inhibitors, primary screen, cell-based, beta-gal Tulahuen parasites, NIH3T3 host, luminescence | T. cruzi beta-gal in NIH3T3, GalScreen luminescence, 90 h | inhibition, % at 8.34 µM | 5.9% of 77,000 active;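 active = mean inhibition above about 93%, with at least 55% of replicates each passing it, limit read from the data, passing the limit was not always enough; inconclusive = only one of those two conditions holds; inactive = neither condition holds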
# C diff HTS = C. difficile growth inhibitors, primary screen, HTS | 0.25% of 86,000 active | Clostridium difficile clinical isolate growth, OD600, 24 h; stronger effect = lower value | growth activity, negative = inhibition, % at 16 µg/mL (by protocol);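 active = mean growth activity at or below -80% and every replicate also at or below -80%; inconclusive = mean at or below -80% but some replicate above -80%; inactive = mean growth activity above -80%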
# T cruzi growth-2 = T. cruzi intracellular proliferation inhibitors, confirmation, cell-based, NIH3T3 host, beta-gal parasite, luminescence, cherry-pick; shares compounds with T cruzi growth-1; T. cruzi beta-gal in NIH3T3, GalScreen luminescence, 90 h; inhibition, % at 8.35 µM; 72% of 5,600 active; AID 651739, 2012;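 active = mean replicate inhibition above about 95% and at least 55% of replicates individually reaching it, limit read from the data; inconclusive = only one of the two criteria is met; inactive = neither criterion is met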
# T cruzi growth-3 = inhibitors of intracellular T. cruzi replication, confirmation, NIH3T3 host cells, beta-gal parasites, cherry-pick, set 2; shares compounds with T cruzi growth-1; T. cruzi beta-gal in NIH3T3, GalScreen luminescence, 90 h; inhibition, % at 2.09 µM; 21% of 5,600 active; AID 651740, 2012;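 active = mean inhibition above about 95%, with at least 55% of replicates also reaching it, limit read from the data; inconclusive = meets just one of the two conditions; inactive = meets neither condition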
# 3T3 cytotox = cytotoxicity in mouse NIH/3T3 fibroblasts, confirmation, cytotoxicity control for T. cruzi proliferation inhibitor project, cell-based, cherry-pick, single point | cytotoxicity (signal decrease), % at 8.35 µM | NIH/3T3 viability, CellTiter-Glo ATP luminescence, 90 h | shares compounds with T cruzi growth-1 | AID 651742, 2012 | 14% of 5,600 active;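 active = mean signal decrease across replicates above about 35% based on untreated-well scatter, with enough replicates individually passing, limit read from the data; inconclusive = no rule stated though some were filed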
# NIH3T3 tox 2 = NIH/3T3 fibroblast cytotoxicity, confirmation, cytotoxicity control, cell-based, cherry-pick, single point, set 2 | shares compounds with T cruzi growth-1 | NIH/3T3 viability, CellTiter-Glo ATP luminescence, 90 h | inhibition, % at 24.9 µM | 56% of 5,600 active | AID 651744, 2012;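 active = mean loss of cell viability signal at or above a set limit, and enough replicates individually reaching it; inconclusive = meets only the mean limit or only the replicate share; inactive = meets neither condition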
# A number is an active result; i = inactive; ? = inconclusive; nt = no result given.
SMILES,Pf Dd2 growth,T cruzi growth-1,C diff HTS,T cruzi growth-2,T cruzi growth-3,3T3 cytotox,NIH3T3 tox 2
CC(C)CC#Cc1ccc2c(c1)O[C@@H](CN(C)C(=O)C1CCC1)[C@@H](C)CN([C@H](C)CO)S2(=O)=O,i,i,i,nt,nt,nt,nt
N#C[C@@H]1N[C@@H](CO)[C@@H]1c1ccc(C#Cc2ccc(F)cc2)cc1,i,103.1,i,104.9,i,i,i
O=C(C[C@@H]1CC[C@H]2[C@@H](COC[C@@H](O)CN2Cc2ccc(Oc3ccccc3)cc2)O1)Nc1nccs1,i,116.6,i,101.2,i,i,97.4
Cc1ccc(-c2ccc([C@H]3[C@@H](CO)N4CCCCN(S(=O)(=O)c5ccccc5C)C[C@@H]34)cc2)cc1,i,i,i,nt,nt,nt,nt
CCN1[C@@H]2Cn3c(ccc(C4=CCCC4)c3=O)[C@H]1[C@@H](C(=O)NCc1ccccn1)[C@@H]2CO,i,99,i,i,i,i,i
C[C@H]1CN([C@@H](C)CO)S(=O)(=O)c2ccc(C3=CCCCC3)cc2O[C@H]1CN(C)C(=O)c1ccccc1,i,i,i,nt,nt,nt,nt
COc1ccc(S(=O)(=O)Nc2ccc3c(c2)C(=O)N([C@H](C)CO)C[C@@H](C)[C@@H](CN(C)C(=O)C2CCCCC2)OCCCC[C@@H](C)O3)cc1,i,i,i,nt,nt,nt,nt
Cc1ccc(S(=O)(=O)Nc2ccc3c(c2)C(=O)N([C@H](C)CO)C[C@@H](C)[C@H](CN(C)C(=O)Nc2ccc(F)cc2)OCCCC[C@@H](C)O3)cc1,-85,98,nt,97,i,i,25
Cc1ccc(S(=O)(=O)N(C)C[C@@H]2OCCCC[C@@H](C)Oc3ccc(NS(=O)(=O)c4ccccc4)cc3C(=O)N([C@H](C)CO)C[C@H]2C)cc1,i,i,i,nt,nt,nt,nt
COc1ccc(S(=O)(=O)Nc2ccc3c(c2)C(=O)N([C@@H](C)CO)C[C@@H](C)[C@@H](CN(C)C(=O)Nc2ccc4c(c2)OCO4)O3)cc1,i,i,i,nt,nt,nt,nt
O=C(C[C@H]1CC[C@H]2[C@@H](COC[C@@H](O)CN2CC2CCCC2)O1)NCc1ccc(Cl)cc1,i,nt,i,nt,nt,nt,nt
CCCN1[C@@H]2c3ccc(C4=CCCCC4)c(=O)n3C[C@H]1[C@H](CO)[C@H]2C(=O)NCCc1ccncc1,i,nt,i,nt,nt,nt,nt
COc1cccc(-c2ccc([C@H]3[C@@H](CO)N4CCCCN(CC5CCOCC5)C[C@@H]34)cc2)c1,i,i,i,nt,nt,nt,nt
Cc1noc(C)c1S(=O)(=O)Nc1ccc2c(c1)C(=O)N([C@@H](C)CO)C[C@@H](C)[C@@H](CN(C)S(=O)(=O)c1cn(C)cn1)O2,i,i,i,nt,nt,nt,nt
CC(C)C#Cc1ccc2c(c1)O[C@H](CN(C)C(=O)c1ccccc1)[C@H](C)CN([C@@H](C)CO)S2(=O)=O,i,i,i,nt,nt,nt,nt
COc1cccc(S(=O)(=O)N(C)C[C@@H]2Oc3ncc(C#Cc4ccc(F)cc4)cc3C(=O)N([C@H](C)CO)C[C@@H]2C)c1,i,108,i,103,i,i,i
CN(C)CC(=O)N1CCCCN2[C@H](CO)[C@H](c3ccc(/C=C/c4ccccc4)cc3)[C@@H]2C1,i,100.6,i,111.8,110.1,89.0,104.3
COc1ccc(-c2ccc([C@H]3[C@@H](CO)N4CCCCN(S(=O)(=O)c5cccs5)C[C@H]34)cc2)cc1,i,105,i,106,i,i,105
CN(C)CC(=O)N1CCCCN2[C@H](CO)[C@@H](c3ccc(/C=C/c4ccccc4)cc3)[C@@H]2C1,i,i,i,nt,nt,nt,nt
C[C@@H]1CN([C@@H](C)CO)C(=O)c2cc(NS(=O)(=O)c3ccc(Cl)cc3)ccc2O[C@H]1CN(C)S(=O)(=O)c1cccs1,i,i,i,nt,nt,nt,nt
N#C[C@H]1[C@@H](c2ccc(C3=CCCCC3)cc2)[C@@H](CO)N1C(=O)c1ccccn1,i,103,i,104,117,i,105
CN1CCN(C(=O)[C@H]2[C@H](CO)[C@H]3Cn4c(ccc(-c5cncnc5)c4=O)[C@H]3N2CC2CCCC2)CC1,i,i,i,nt,nt,nt,nt
C[C@H](CO)N1C[C@H](C)[C@@H](CN(C)C(=O)Nc2ccc(F)cc2)Oc2ccc(NC(=O)Cc3cn(C)c4ccccc34)cc2CC1=O,i,i,i,nt,nt,nt,nt
C[C@H]1CN([C@@H](C)CO)C(=O)c2cc(NC(=O)Nc3ccc(F)cc3)ccc2O[C@@H]1CN(C)C(=O)Nc1ccc2c(c1)OCO2,i,i,i,nt,nt,nt,nt
COc1ccc(S(=O)(=O)N2C[C@H](O)COC[C@H]3O[C@H](CC(=O)NCc4ccc(Cl)c(Cl)c4)CC[C@@H]32)cc1,i,?,i,i,i,i,44
SMILES,Pf Dd2 growth,T cruzi growth-1,C diff HTS,T cruzi growth-2,T cruzi growth-3,3T3 cytotox,NIH3T3 tox 2
O=C(C1CCC1)N1CCCCN2[C@H](CO)[C@H](c3ccc(C#CC4CCCC4)cc3)[C@H]2C1,i,101,i,104,i,i,103
CC(C)C#Cc1ccc2c(c1)O[C@@H](CN(C)Cc1ccccc1)[C@@H](C)CN([C@H](C)CO)S2(=O)=O,i,111,i,107,i,i,104
C[C@@H]1CN([C@@H](C)CO)C(=O)c2cc(NC(=O)C3CCCCC3)ccc2O[C@@H](C)CCCCO[C@@H]1CN(C)C(=O)Nc1ccc(C(F)(F)F)cc1,?,i,i,nt,nt,nt,nt
COc1ccc(S(=O)(=O)N(C)C[C@H]2OCCCC[C@H](C)Oc3ccc(NC(=O)Cc4ccccc4)cc3C(=O)N([C@@H](C)CO)C[C@@H]2C)cc1,-83,?,i,107,i,i,i
O=C(C[C@@H]1CC[C@@H]2[C@H](COC[C@@H](O)CN2Cc2ccc(Oc3ccccc3)cc2)O1)Nc1nccs1,i,107.9,i,101.9,i,i,i
CCC(=O)N1C[C@@H](C)[C@@H](OC)CN(C)C(=O)c2cc(NC(=O)CC(F)(F)F)ccc2OC[C@@H]1C,i,nt,i,nt,nt,nt,nt
C[C@@H]1CN([C@H](C)CO)C(=O)c2cc(C#CC3CCCCC3)cnc2O[C@H]1CN(C)C(=O)Nc1ccccc1,i,nt,i,nt,nt,nt,nt
CCCC#Cc1ccc([C@@H]2[C@@H](CO)N3CCCCN(Cc4ccncc4)C[C@H]23)cc1,i,108.7,i,98.3,i,35.0,66.8
CCCN(C)C[C@@H]1OCCCC[C@@H](C)Oc2ccc(NC(=O)Nc3ccc(C(F)(F)F)cc3)cc2C(=O)N([C@H](C)CO)C[C@@H]1C,i,100.2,i,106.7,i,i,38.7
O=C(c1cccc(F)c1)N1CCCCN2[C@H](CO)[C@@H](c3ccc(/C=C/c4ccccc4)cc3)[C@H]2C1,i,i,i,nt,nt,nt,nt

# From PubChem BioAssay
